The entries come from a sample that favours hits as a whole.
Methyltransferases – Primary Screen for Target Class Profiling of Small Molecule Inhibitors of Methyltransferases; purified enzyme, MTase-Glo SAH luminescence; active compounds read low; calls only at 40 µM; actives 3.9% (n = 25,000); call rule not given here
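Each enzyme was reacted with SAM and its substrate, with compounds tested once at 40 uM; SAH formed was read by MTase-Glo luminescence.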
An asterisk follows results filed as active; i = inactive; + = active, no number. % is scaled to controls: 0 for no effect and ±100 for the full control effect.

SMILES	Methyltransferases
Cc1nnc(-c2cc(-c3ccccc3Oc3ccccc3)ccn2)n1C	i
O=C(c1ccc2c(=O)nc3c(-c4cccc(F)c4)n[nH]n3c2c1)N1CCN(c2ccccn2)CC1	i
C=C[C@H]1C(O[C@@H]2O[C@H](CO)[C@@H](O)[C@H](O)[C@H]2O)OC=C2C(=O)N3CCc4c([nH]c5ccccc45)C3CC21 (stereo partly drawn)	i
CC(C)CNC(=O)c1ccc2c(=O)n(Cc3ccccc3)c3nn(Cc4ccc(Cl)cc4)c(=O)n3c2c1	i
CN[C@@H](C)C(=O)N1CC[C@H](NC(=O)Cc2cccs2)C[C@H]1C(=O)N[C@@H](Cc1ccc(OC)cc1)C(N)=O	i
COc1ccccc1CNC(=O)C1(C)Cn2nc(-c3ccccc3)cc2C(=O)N1c1cccc(SC)c1 (stereo not drawn)	i
CN(Cc1cccs1)Cc1cccn1C	i
CC1(C)CCC(C)(C)c2cc(C#Cc3ccc(C(=O)O)cc3)ccc21	+
O=C(CCCc1nnc2n3nc(-c4ccccc4)nc3c3ccccc3n12)NCc1ccccc1	i
CN1C(=O)c2ccccc2NC(=O)[C@]12O[C@@H]2c1cccc(O)c1	i
O=C1COc2ccc(S(=O)(=O)N3CCCn4nc(CO)cc4C3)cc2N1	i
COc1ccccc1NC(=O)c1sc(=S)n2c1[nH]c(=O)c1ccc(Cl)cc12	i
CC(C)(C)Sc1c(CC(C)(C)C(=O)O)n(Cc2ccc(Cl)cc2)c2ccc(OCc3ccc4ccccc4n3)cc12	+
CN1CCCn2nc(C(=O)N(C)Cc3nc4ccc(Cl)cc4[nH]3)cc2C1	i
C[C@H](Oc1cc(-c2cnn(C3CCNCC3)c2)cnc1N)c1c(Cl)ccc(F)c1Cl	+
Cc1cc(C)n(CCC(=O)N2CCC(Cc3nncn3-c3ccccc3)CC2)n1	i
CC1(C(=O)NC2CCCC2)Cn2c(ccc2-c2ccccc2)C(=O)N1Cc1ccccc1Cl (stereo not drawn)	i
CC1=CC(=O)C2C(C)(C)CCC[C@]2(C)[C@H]1CO (stereo partly drawn)	i
COc1ccc(NC(=O)c2ccc3c(c2)N(C(=O)c2ccc(OC)cc2)CC3)cc1	i
CN1C(=O)c2cc(NC(=O)c3cccc(N(C)C)c3)ccc2N2CCN=C12	i
O=C1Nc2ccccc2/C1=C/c1cc(O)ccc1O	+
CC(=O)O[C@@H]1[C@@H](CO)O[C@@](CO)(O[C@H]2O[C@H](COC(=O)/C=C/c3ccccc3)[C@@H](O)[C@H](O)[C@H]2O)[C@H]1O	i
Cc1ccc(OCc2nc(C3CCN(S(=O)(=O)Cc4ccccc4F)C3)no2)cc1 (stereo not drawn)	i
Cc1cc2c(c(=O)[nH]1)OC(C(O)CC(C)C)O2 (stereo not drawn)	i
OC[C@H]1O[C@@H](n2cnc3c(NC4CCCCC4)ncnc32)[C@H](O)[C@@H]1O	i
SMILES	Methyltransferases
COc1ccccc1CNC(=O)C1(C)Cn2nc(-c3ccccc3)cc2C(=O)N1c1cc(C)cc(C)c1 (stereo not drawn)	i
CN1CC2(CCN(C(=O)c3cccn3C)CC2)CC(c2ccccc2)C1=O (stereo not drawn)	i
Fc1cccc(Nc2ncc(-c3cncnc3)c3c2OCC3)c1	i
COc1cccc(CN2C(=O)c3cc4occc4n3CC2(C)C(=O)NC2CCC(C)CC2)c1OC (stereo not drawn)	i
CC(=O)Nc1c2n(c3ccc(F)cc13)CC(C)(C(=O)NC1CCCC1)N(c1ccc(C)cc1C)C2=O (stereo not drawn)	i
CCCn1c(=O)c2ccc(C(=O)NC(C)CC)cc2n2c(=O)n(CC(=O)Nc3ccccc3F)nc12 (stereo not drawn)	i
CC(C)(O)C(=O)N1CCN(c2ccc(C(F)(F)F)c(C3=C(c4c[nH]c5ccccc45)C(=O)NC3=O)c2)CC1	+
O=C1NC(=O)C(c2ccccc2[N+](=O)[O-])=C1Nc1ccc(O)c(Cl)c1	+
CC(C)n1c(=O)c2ccc(C(=O)NC3CCCC3)cc2n2c(=O)n(Cc3cccc(Cl)c3)nc12	i
O=C(O)c1ccc2c(c1)C1C=CCC1C(c1ccc(Cl)cc1)N2 (stereo not drawn)	+
COc1ccc(C(=O)N2CCC3(CC2)CN(c2ccccc2)C3=O)cc1OC	i
CCCCNC(=O)CCc1nnc2n(Cc3ccc(Cl)cc3)c(=O)c3ccccc3n12	i
CC(C)Cn1c(=O)c2ccc(C(=O)NC3CCCC3)cc2n2c(=O)n(Cc3ccccc3)nc12	i

High-throughput results: PubChem, National Center for Advancing Translational Sciences (NCATS)
